Screen size: about 5,500 compounds; about 2,000 (36%) were called active. Another 18% or so got no clear call; they are omitted. Rule as the data show it: active = normalized growth mostly below about 0.91 (no sharp cut-off); inconclusive = no clear call, values can overlap the other calls; inactive = mostly above about 0.92. The list shows a part of the results.
Experiment: chemical genetic growth profiling, strain panel (AID 1159580);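 also: tested at 20 µM; growth read once vehicle control cultures reached saturation at 30 °C; 1 = growth at the plate median or of vehicle wells; lower values mean less growth of the strain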
Conditions: S. cerevisiae deletion strains, growth OD

Measured: normalized growth

COc1ccc(-c2coc3c(OC)c(OC)cc(OC)c3c2=O)cc1
inactive: locus YAL013W, strain DEP1, hits give low values 0.977 | locus YBR021W, strain FUR4, hits give low values 0.875 | locus YBR229C, strain ROT2, hits give low values 0.998 | locus YCL029C, strain bik1, hits give low values 1 | locus YDL035C, strain GPR1, hits give low values 0.985 | locus YDL074C, strain BRE1, hits give low values 0.961 | locus YDL101C, strain DUN1, hits give low values 0.993 | locus YDL185W, strain tfp1, hits give low values 0.992 | locus YDL192W, strain arf1, hits give low values 0.991 | locus YDR101C, strain arx1, hits give low values 0.983 | locus YDR150W, strain NUM1, hits give low values 0.991 | locus YDR162C, strain NBP2, hits give low values 0.893 | locus YDR318W, strain mcm21, hits give low values 0.978 | locus YDR388W, hits give low values 1.01 | locus YDR502C, strain sam2, hits give low values 0.982 | locus YEL061C, strain CIN8, hits give low values 1 | locus YER110C, hits give low values 0.995 | locus YER155C, strain BEM2, hits give low values 0.998 | locus YER167W, strain BCK2, hits give low values 0.977 | locus YGL078C, strain dbp3, hits give low values 1 | locus YGL086W, strain mad1, hits give low values 0.974 | locus YGL248W, strain PDE1, hits give low values 0.979 | locus YGR078C, strain PAC10, hits give low values 0.94 | locus YGR135W, strain pre9, hits give low values 0.969 | locus YGR252W, strain gcn5, hits give low values 0.848 | locus YHR030C, strain SLT2, hits give low values 0.997 | locus YHR079C, strain IRE1 (second series), hits give low values 0.993 | locus YHR094C, strain hxt1, hits give low values 0.996 | locus YHR129C, strain ARP1, hits give low values 0.995 | locus YHR200W, strain rpn10, hits give low values 0.985 | locus YIL066C, strain RNR3, hits give low values 0.951 | locus YIL073C, strain SPO22, hits give low values 0.973 | locus YIL125W, strain kgd1, hits give low values 0.992 | locus YIR030C, strain dcg1, hits give low values 1.01 | locus YJL095W, strain BCK1, hits give low values 0.899 | locus YJL134W, strain LCB3, hits give low values 1 | locus YJL168C, strain set2, hits give low values 0.995 | locus YJL187C, strain SWE1 (second series), hits give low values 0.971 | locus YJR043C, strain POL32, hits give low values 0.964 | locus YJR075W, strain HOC1, hits give low values 0.974 | locus YKL009W, strain mrt4, hits give low values 0.981 | locus YKL068W, hits give low values 1.02 | locus YKL085W, strain MDH1 (second series), hits give low values 0.993 | locus YKL085W, strain MDH1, hits give low values 0.993 | locus YKL190W, strain CNB1, hits give low values 0.986 | locus YKR001C, strain vps1, hits give low values 0.903 | locus YLR039C, strain RIC1, hits give low values 0.928 | locus YLR058C, strain SHM2, hits give low values 0.983 | locus YLR102C, strain apc9, hits give low values 0.993 | locus YLR262C, strain YPT6, hits give low values 0.904 | locus YLR268W, strain sec22, hits give low values 0.952 | locus YLR330W, strain CHS5, hits give low values 1 | locus YLR342W, strain FKS1 (second series), hits give low values 0.924 | locus YLR371W, strain rom2, hits give low values 0.993 | locus YLR418C, strain cdc73, hits give low values 0.884 | locus YML016C, strain PPZ1, hits give low values 1 | locus YML032C, strain rad52, hits give low values 0.999 | locus YML124C, strain tub3, hits give low values 0.994 | locus YMR078C, strain ctf18, hits give low values 1.01 | locus YMR223W, strain ubp8, hits give low values 0.994 | locus YMR307W, strain GAS1, hits give low values 0.83 | locus YNL067W, strain RPL9B, hits give low values 0.964 | locus YNL128W, strain TEP1, hits give low values 0.998 | locus YNL153C, strain GIM3, hits give low values 0.978 | locus YNL233W, strain BNI4, hits give low values 0.914 | locus YNL250W, strain rad50, hits give low values 1.02 | locus YNL271C, strain bni1, hits give low values 1 | locus YNL298W, strain CLA4, hits give low values 1.01 | locus YNL307C, strain MCK1, hits give low values 0.968 | locus YNL322C, strain KRE1, hits give low values 0.985 | locus YNR052C, strain pop2, hits give low values 1.02 | locus YOL012C, strain htz1 1.15 | locus YOL147C, strain pex11, hits give low values 0.982 | locus YOR061W, strain CKA2, hits give low values 0.998 | locus YOR069W, strain VPS5, hits give low values 1.01 | locus YOR136W, strain idh2, hits give low values 0.987 | locus YOR144C, strain elg1, hits give low values 0.991 | locus YOR184W, strain ser1, hits give low values 0.938 | locus YOR316C, strain cot1, hits give low values 0.999 | locus YPL055C, strain LGE1, hits give low values 0.904 | locus YPL241C, strain CIN2, hits give low values 0.995 | locus YPR119W, strain clb2, hits give low values 0.987 | locus YPR141C, strain kar3, hits give low values 1 | locus YPR163C, strain tif3, hits give low values 0.985 | locus YPR167C, strain met16, hits give low values 0.985 | strain wtn01, hits give low values 0.972
